# Assay results reported in the supplement of paper PMC8728848.
# Only a selection was taken, and the strongest signals are over-represented in it overall.
# Experiments:
# Test in all cases: glycan array binding signal (z-score within array); higher = stronger binding
# Conditions in all cases: glycan notation: IUPAC condensed, linker removed
# [1] = molecular target: Gal(b1-4)GlcNAc(b1-3)Gal(b1-4)GlcNAc(b1-3)Gal(b1-4)GlcNAc(b1-3)Gal(b1-4)GlcNAc(b1-3)Gal(b1-4)GlcNAc(b1-2)Man(a1-3)[Gal(b1-4)GlcNAc(b1-3)Gal(b1-4)GlcNAc(b1-3)Gal(b1-4)GlcNAc(b1-3)Gal(b1-4)GlcNAc(b1-3)Gal(b1-4)GlcNAc(b1-2)Man(a1-6)]Man(b1-4)GlcNAc(b1-4)GlcNAc
# In short: (§1)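 The Consortium for Functional Glycomics database supplied 3228 glycan arrays, of which those lacking an available protein sequence were dropped. The binding signal, a within-array Z-score, was averaged across arrays of the same protein sequence and across linkers. Negative scores can be read as non-binding.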
# [2] = molecular target: Gal(b1-4)GlcNAc(b1-3)Gal(b1-4)GlcNAc(b1-3)Gal(b1-4)GlcNAc(b1-3)Gal(b1-4)GlcNAc(b1-3)Gal(b1-4)GlcNAc(b1-2)Man(a1-3)[Gal(b1-4)GlcNAc(b1-3)Gal(b1-4)GlcNAc(b1-3)Gal(b1-4)GlcNAc(b1-3)Gal(b1-4)GlcNAc(b1-3)Gal(b1-4)GlcNAc(b1-2)Man(a1-6)]Man(b1-4)GlcNAc(b1-4)[Fuc(a1-6)]GlcNAc
# In short: as §1
# [3] = molecular target: Gal(b1-4)GlcNAc(b1-3)Gal(b1-4)GlcNAc(b1-3)[Gal(b1-4)GlcNAc(b1-3)Gal(b1-4)GlcNAc(b1-6)]GalNAc
# In short: as §1
# Gal3S(b1-3)GlcNAc = molecular target: Gal3S(b1-3)GlcNAc
# In short: as §1
# Gal3S6S(b1-4)GlcNAc6S = molecular target: Gal3S6S(b1-4)GlcNAc6S
# In short: as §1
# Gal6P(b1-4)GlcNAc = molecular target: Gal6P(b1-4)GlcNAc
# In short: as §1
# [4] = molecular target: GalNAc(b1-3)Gal(a1-6)Gal(b1-4)Glc
# In short: as §1
# [5] = molecular target: GalNAc(b1-4)GlcNAc(b1-2)Man
# In short: as §1
# [6] = molecular target: GalNAc3S(b1-4)[Fuc(a1-3)]GlcNAc
# In short: as §1
# GlcA(b1-3)GlcNAc = molecular target: GlcA(b1-3)GlcNAc
# In short: as §1
# [7] = molecular target: GlcNAc(b1-2)Man(a1-3)[GlcNAc(b1-2)Man(a1-6)]Man(b1-4)GlcNAc(b1-4)GlcNAc
# In short: as §1
# [8] = molecular target: GlcNAc(b1-2)[GlcNAc(b1-4)]Man(a1-3)[GlcNAc(b1-4)][GlcNAc(b1-2)[GlcNAc(b1-6)]Man(a1-6)]Man(b1-4)GlcNAc(b1-4)[Fuc(a1-6)]GlcNAc
# In short: as §1
# [9] = molecular target: GlcNAc(b1-3)Gal(b1-3)GalNAc
# In short: as §1
# GlcNAc(b1-3)Gal(b1-4)Glc = molecular target: GlcNAc(b1-3)Gal(b1-4)Glc
# In short: as §1
# [10] = molecular target: GlcNAc(b1-3)Gal(b1-4)GlcNAc
# In short: as §1
# [11] = molecular target: GlcNAc(b1-3)Gal(b1-4)GlcNAc(b1-3)Gal(b1-4)GlcNAc(b1-3)Gal(b1-4)GlcNAc(b1-2)Man(a1-3)[GlcNAc(b1-3)Gal(b1-4)GlcNAc(b1-3)Gal(b1-4)GlcNAc(b1-3)Gal(b1-4)GlcNAc(b1-2)Man(a1-6)]Man(b1-4)GlcNAc(b1-4)[Fuc(a1-6)]GlcNAc
# In short: as §1
# [12] = molecular target: GlcNAc(b1-3)Gal(b1-4)GlcNAc(b1-6)[GlcNAc(b1-3)Gal(b1-3)]GalNAc
# In short: as §1
# [13] = molecular target: Man(a1-2)Man(a1-3)[Man(a1-6)]Man(a1-6)[Man(a1-2)Man(a1-3)]Man(b1-4)GlcNAc(b1-4)GlcNAc
# In short: as §1
# Man(b1-4)GlcNAc = molecular target: Man(b1-4)GlcNAc
# In short: as §1
# [14] = molecular target: Neu5Ac(a2-3)Gal(b1-3)GalNAc6S
# In short: as §1
# [15] = molecular target: Neu5Ac(a2-3)Gal(b1-3)GlcNAc6S
# In short: as §1
# [16] = molecular target: Neu5Ac(a2-3)Gal(b1-3)[Fuc(a1-4)]GlcNAc(b1-3)Gal(b1-4)[Fuc(a1-3)]GlcNAc
# In short: as §1
# [17] = molecular target: Neu5Ac(a2-3)Gal(b1-4)GlcNAc(b1-2)[Neu5Ac(a2-3)Gal(b1-4)GlcNAc(b1-4)]Man(a1-3)[GlcNAc(b1-4)][Neu5Ac(a2-3)Gal(b1-4)GlcNAc(b1-2)[Neu5Ac(a2-3)Gal(b1-4)GlcNAc(b1-6)]Man(a1-6)]Man(b1-4)GlcNAc(b1-4)GlcNAc
# In short: as §1
# [18] = molecular target: Neu5Ac(a2-3)Gal(b1-4)GlcNAc(b1-6)[Gal(b1-3)]GalNAc
# In short: as §1
# [19] = molecular target: Neu5Ac(a2-3)Gal(b1-4)[Fuc(a1-3)]GlcNAc(b1-3)Gal(b1-4)GlcNAc
# In short: as §1
# Neu5Ac(a2-3)GalNAc = molecular target: Neu5Ac(a2-3)GalNAc
# In short: as §1
# [20] = molecular target: Neu5Ac(a2-6)Gal(b1-4)GlcNAc(b1-2)Man(a1-6)Man(b1-4)GlcNAc(b1-4)GlcNAc
# In short: as §1
# [21] = molecular target: Neu5Ac(a2-6)Gal(b1-4)GlcNAc(b1-3)Gal(b1-4)[Fuc(a1-3)]GlcNAc(b1-3)Gal(b1-4)[Fuc(a1-3)]GlcNAc
# In short: as §1
# Neu5Ac(a2-8)Neu5Ac = molecular target: Neu5Ac(a2-8)Neu5Ac
# In short: as §1
# [22] = molecular target: Neu5Gc(a2-3)Gal(b1-3)GlcNAc
# In short: as §1
# [23] = molecular target: Neu5Gc(a2-8)Neu5Gc(a2-6)Gal(b1-4)GlcNAc
# In short: as §1
binder,measurement,setting,value
Mermaid1 (Stilbonema majum) (protein) MGSSHHHHHHSSGLVPRGSHMAASGWLRSPQGTVVKLYRRSLSWSKADEFCKDVDGRLVVDRTADMHLFLIKNVLKEKKSRVWVGLRRTAPHSRTWIWSDGTRQNEDDLDANLWLRDEPNDAAGEEECALFMYSPWEKAWGLNDYLCRGGCRSYQFICEKWIR,glycan array binding signal (z-score),[1],0.715
same,glycan array binding signal (z-score),[2],-0.28
same,glycan array binding signal (z-score),[3],-0.17
same,glycan array binding signal (z-score),Gal3S(b1-3)GlcNAc,0.37
same,glycan array binding signal (z-score),Gal3S6S(b1-4)GlcNAc6S,-0.524
same,glycan array binding signal (z-score),Gal6P(b1-4)GlcNAc,-0.911
same,glycan array binding signal (z-score),[4],-0.59
same,glycan array binding signal (z-score),[5],3.48
same,glycan array binding signal (z-score),[6],0.714
same,glycan array binding signal (z-score),GlcA(b1-3)GlcNAc,-0.379
same,glycan array binding signal (z-score),[7],-0.645
same,glycan array binding signal (z-score),[8],-0.663
same,glycan array binding signal (z-score),[9],-0.864
same,glycan array binding signal (z-score),GlcNAc(b1-3)Gal(b1-4)Glc,0.313
same,glycan array binding signal (z-score),[10],-0.029
same,glycan array binding signal (z-score),[11],0.762
same,glycan array binding signal (z-score),[12],-0.841
same,glycan array binding signal (z-score),[13],-0.285
same,glycan array binding signal (z-score),Man(b1-4)GlcNAc,8.49
same,glycan array binding signal (z-score),[14],0.152
same,glycan array binding signal (z-score),[15],0.494
same,glycan array binding signal (z-score),[16],2.98
same,glycan array binding signal (z-score),[17],-0.428
same,glycan array binding signal (z-score),[18],5.42
same,glycan array binding signal (z-score),[19],-0.359
same,glycan array binding signal (z-score),Neu5Ac(a2-3)GalNAc,-0.535
same,glycan array binding signal (z-score),[20],-0.437
same,glycan array binding signal (z-score),[21],-0.822
same,glycan array binding signal (z-score),Neu5Ac(a2-8)Neu5Ac,-0.351
same,glycan array binding signal (z-score),[22],-0.396
same,glycan array binding signal (z-score),[23],0.03
